This is an account of results in ChEMBL document CHEMBL1961873, “Compounds: GSK PKIS; Assays: Nanosyn kinase panel” (2012).

For test [1], the target named is T1, Serine/threonine-protein kinase D2 (Homo sapiens) (UniProt Q9BZL6).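 Also: mean value of PRKD2 inhibition, from the GSK PKIS screening panel.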
T1 sequence (whole entry): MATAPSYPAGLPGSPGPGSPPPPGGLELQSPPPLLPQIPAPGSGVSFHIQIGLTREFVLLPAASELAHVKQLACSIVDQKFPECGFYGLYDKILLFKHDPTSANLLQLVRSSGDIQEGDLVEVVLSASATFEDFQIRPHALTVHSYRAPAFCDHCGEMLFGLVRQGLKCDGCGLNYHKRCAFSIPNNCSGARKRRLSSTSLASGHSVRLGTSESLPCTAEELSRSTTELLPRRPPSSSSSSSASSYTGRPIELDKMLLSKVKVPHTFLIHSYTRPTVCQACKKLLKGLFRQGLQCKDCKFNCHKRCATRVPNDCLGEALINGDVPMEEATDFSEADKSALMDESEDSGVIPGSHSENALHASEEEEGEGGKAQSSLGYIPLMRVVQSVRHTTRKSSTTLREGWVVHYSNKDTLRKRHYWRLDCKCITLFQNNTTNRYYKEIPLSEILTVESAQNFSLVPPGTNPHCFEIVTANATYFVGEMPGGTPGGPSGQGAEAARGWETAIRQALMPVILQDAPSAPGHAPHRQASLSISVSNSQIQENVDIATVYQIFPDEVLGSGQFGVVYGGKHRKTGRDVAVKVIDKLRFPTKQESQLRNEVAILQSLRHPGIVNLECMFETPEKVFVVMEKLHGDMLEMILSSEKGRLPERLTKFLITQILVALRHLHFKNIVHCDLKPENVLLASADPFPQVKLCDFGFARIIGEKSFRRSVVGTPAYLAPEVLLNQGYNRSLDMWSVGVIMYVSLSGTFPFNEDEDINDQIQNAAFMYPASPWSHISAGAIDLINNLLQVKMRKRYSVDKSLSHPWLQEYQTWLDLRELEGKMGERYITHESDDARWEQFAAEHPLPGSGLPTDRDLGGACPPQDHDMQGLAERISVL
The conditions noted are these: at 1 µM.

The target of test [2] is T2, Serine/threonine-protein kinase D3 (Homo sapiens) (UniProt O94806).
T2 sequence (whole entry): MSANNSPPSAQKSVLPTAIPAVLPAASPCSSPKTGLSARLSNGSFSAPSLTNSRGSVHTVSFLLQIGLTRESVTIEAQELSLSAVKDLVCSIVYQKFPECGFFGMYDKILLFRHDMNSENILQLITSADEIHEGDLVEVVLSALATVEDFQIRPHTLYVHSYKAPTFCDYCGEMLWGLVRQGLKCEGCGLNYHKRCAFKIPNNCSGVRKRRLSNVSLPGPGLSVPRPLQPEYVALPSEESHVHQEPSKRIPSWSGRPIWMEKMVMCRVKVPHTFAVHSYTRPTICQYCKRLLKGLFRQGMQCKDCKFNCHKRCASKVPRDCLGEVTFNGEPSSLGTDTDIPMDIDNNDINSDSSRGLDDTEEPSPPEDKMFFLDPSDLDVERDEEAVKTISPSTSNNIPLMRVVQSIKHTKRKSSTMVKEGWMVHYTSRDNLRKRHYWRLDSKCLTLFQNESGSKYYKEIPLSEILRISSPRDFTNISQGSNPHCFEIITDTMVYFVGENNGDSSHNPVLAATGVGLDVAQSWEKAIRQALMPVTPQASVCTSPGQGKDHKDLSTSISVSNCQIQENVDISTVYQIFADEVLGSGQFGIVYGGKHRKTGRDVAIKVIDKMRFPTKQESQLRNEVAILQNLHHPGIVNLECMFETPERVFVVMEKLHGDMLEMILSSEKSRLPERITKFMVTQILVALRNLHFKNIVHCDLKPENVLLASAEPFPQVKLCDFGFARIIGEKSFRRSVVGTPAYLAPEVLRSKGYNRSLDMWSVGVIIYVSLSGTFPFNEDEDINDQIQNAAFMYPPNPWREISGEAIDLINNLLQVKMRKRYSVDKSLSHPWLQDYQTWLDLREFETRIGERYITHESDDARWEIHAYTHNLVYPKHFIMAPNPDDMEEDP
The settings on record: at 0.1 µM.

The target in test [3] is T2, Serine/threonine-protein kinase D3 (Homo sapiens). The conditions noted are these: at 1 µM.
Test [4] addresses T3, cGMP-dependent protein kinase 1 (Homo sapiens) (UniProt Q13976).
T3 sequence (whole entry): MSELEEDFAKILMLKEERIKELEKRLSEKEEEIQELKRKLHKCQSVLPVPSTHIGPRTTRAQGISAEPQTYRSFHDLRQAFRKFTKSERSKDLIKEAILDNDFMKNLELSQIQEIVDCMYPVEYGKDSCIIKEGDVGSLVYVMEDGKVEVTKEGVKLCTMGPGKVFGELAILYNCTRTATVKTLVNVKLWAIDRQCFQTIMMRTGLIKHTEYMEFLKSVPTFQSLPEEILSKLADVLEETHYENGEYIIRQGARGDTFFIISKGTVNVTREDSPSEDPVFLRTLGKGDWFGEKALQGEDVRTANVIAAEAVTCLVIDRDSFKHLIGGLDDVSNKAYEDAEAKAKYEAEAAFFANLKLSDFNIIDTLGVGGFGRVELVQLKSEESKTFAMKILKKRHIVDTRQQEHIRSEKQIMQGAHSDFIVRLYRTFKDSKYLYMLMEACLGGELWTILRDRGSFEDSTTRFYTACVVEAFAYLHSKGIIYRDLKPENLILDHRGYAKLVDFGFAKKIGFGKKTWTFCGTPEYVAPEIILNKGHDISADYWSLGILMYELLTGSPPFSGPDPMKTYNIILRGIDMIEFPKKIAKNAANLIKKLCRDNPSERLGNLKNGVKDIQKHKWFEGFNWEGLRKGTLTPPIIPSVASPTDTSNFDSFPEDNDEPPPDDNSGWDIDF
The settings on record: at 0.1 µM.

The target of test [5] is T3, cGMP-dependent protein kinase 1 (Homo sapiens). The settings on record: at 1 µM.
The target in test [6] is T4, cGMP-dependent protein kinase 2 (Homo sapiens) (UniProt Q13237).
T4 sequence (whole entry): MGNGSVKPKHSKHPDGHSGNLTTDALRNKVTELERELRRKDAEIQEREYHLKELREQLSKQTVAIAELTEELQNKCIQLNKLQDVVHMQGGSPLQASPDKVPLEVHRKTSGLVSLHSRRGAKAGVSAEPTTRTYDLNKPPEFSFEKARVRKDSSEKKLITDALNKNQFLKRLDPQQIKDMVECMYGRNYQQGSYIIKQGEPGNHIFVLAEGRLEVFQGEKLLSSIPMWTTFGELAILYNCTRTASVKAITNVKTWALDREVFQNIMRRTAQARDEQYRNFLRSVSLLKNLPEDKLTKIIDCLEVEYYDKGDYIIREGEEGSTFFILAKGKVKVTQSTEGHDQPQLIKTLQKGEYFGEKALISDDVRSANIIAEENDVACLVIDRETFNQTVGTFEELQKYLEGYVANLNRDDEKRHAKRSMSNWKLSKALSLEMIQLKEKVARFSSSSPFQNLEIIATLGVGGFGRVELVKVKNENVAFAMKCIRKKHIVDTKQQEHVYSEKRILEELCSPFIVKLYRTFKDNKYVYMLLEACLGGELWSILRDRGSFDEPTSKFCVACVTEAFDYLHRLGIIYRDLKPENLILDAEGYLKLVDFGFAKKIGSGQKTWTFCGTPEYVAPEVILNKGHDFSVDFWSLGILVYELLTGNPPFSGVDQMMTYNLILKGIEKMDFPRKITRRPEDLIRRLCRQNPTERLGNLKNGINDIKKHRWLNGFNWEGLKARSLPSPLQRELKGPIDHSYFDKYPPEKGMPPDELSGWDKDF
The settings on record: at 0.1 µM.

For test [7], the target named is T4, cGMP-dependent protein kinase 2 (Homo sapiens). The settings on record: at 1 µM.
The target in test [8] is T5, cAMP-dependent protein kinase catalytic subunit PRKX (Homo sapiens) (UniProt P51817).
T5 sequence (whole entry): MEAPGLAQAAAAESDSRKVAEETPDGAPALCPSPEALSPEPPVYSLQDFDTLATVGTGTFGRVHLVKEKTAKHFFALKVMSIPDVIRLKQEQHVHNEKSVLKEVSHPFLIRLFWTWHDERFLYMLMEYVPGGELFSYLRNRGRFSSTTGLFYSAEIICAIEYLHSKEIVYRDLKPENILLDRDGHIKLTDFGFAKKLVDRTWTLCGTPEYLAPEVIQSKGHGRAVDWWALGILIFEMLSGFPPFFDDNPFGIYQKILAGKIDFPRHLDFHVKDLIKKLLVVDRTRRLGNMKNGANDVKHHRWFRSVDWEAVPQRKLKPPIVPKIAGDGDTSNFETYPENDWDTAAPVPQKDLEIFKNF
The conditions noted are these: at 0.1 µM.

Test [9] addresses T5, cAMP-dependent protein kinase catalytic subunit PRKX (Homo sapiens). The settings on record: at 1 µM.
Test [10] addresses Rho-associated protein kinase 1 (Homo sapiens) (UniProt Q13464). The settings on record: at 0.1 µM.

Usually inhibition stands for the drop in the measured response relative to a control, in per cent.

Sequence of Rho-associated protein kinase 1 (Homo sapiens) (Q13464 2-1354 limits assumed): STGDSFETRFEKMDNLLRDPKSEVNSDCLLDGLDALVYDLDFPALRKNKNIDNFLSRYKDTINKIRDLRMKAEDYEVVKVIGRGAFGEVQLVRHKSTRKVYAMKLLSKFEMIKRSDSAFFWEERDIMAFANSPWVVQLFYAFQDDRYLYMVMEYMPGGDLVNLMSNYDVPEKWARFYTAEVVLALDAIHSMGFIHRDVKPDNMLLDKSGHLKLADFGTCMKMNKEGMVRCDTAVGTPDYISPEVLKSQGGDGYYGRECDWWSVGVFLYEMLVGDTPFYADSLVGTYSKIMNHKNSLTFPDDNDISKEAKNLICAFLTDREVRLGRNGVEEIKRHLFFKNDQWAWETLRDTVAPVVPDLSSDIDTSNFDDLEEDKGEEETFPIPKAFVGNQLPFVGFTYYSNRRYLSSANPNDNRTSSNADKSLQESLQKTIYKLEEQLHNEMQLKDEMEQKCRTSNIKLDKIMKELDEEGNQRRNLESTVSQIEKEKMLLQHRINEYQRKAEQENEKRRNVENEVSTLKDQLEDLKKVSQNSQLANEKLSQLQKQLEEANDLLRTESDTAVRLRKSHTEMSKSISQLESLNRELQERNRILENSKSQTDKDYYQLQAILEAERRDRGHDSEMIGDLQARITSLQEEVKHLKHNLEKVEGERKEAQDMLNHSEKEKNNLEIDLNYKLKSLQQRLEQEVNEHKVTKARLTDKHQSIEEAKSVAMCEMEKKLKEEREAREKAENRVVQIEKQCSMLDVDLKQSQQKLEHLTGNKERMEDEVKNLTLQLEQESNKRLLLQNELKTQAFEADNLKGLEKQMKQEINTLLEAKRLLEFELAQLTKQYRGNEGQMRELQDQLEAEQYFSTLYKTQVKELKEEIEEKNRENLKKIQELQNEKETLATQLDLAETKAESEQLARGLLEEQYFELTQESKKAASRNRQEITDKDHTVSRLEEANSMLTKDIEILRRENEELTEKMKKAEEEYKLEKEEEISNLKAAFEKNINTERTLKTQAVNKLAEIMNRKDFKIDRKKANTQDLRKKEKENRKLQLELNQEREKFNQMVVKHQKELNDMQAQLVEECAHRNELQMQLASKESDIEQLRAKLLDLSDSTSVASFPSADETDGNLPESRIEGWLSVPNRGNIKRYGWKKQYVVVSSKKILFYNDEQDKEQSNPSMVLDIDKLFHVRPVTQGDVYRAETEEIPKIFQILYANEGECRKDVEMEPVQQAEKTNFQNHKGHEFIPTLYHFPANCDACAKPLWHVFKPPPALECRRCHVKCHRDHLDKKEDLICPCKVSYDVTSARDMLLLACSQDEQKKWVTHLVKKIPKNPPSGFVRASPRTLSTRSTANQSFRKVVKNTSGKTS

With `CCn1c(-c2nonc2N)nc2ccccc21`, the inhibition worked out at 4.37% in [1]; 2.15% in test [2]; 3.93% in test [3]; 6.5% in test [4]; 30.9% in [5]; 26.9% in test [6]. Further, the inhibition in test [7] was determined as 70.6%; in test [8], 3.21%; in test [9], 5.67%; in test [10] it was 6.65%.
In the case of `COc1ccc(-c2oc3ncnc(N)c3c2-c2ccc(NC(=O)Nc3cc(C(F)(F)F)ccc3F)cc2)cc1`, the inhibition in [1] is 3.15%; in test [2], 3.02%; in test [3], 2.96%; in test [4], 4.53%; in test [5], 3.73%; in test [6] it was 3.35%. Also, the inhibition is 5.54% in test [7], 4.23% in test [8], 3.47% in test [9] and 2.21% in test [10].
With `N#Cc1c(NC(=O)CN2CCOCC2)sc2c1CCCC2`, the inhibition was found to be 6.36% in test [1]; 4.08% in test [2]; 6.46% in test [3]; 3.2% in [4]; 4.74% in test [5]; 2.59% in test [6]. Moreover, the inhibition in test [7] amounted to 2.65%; in [8], 2.18%; in test [9], 3.49%; in [10], 0.84%.
Take `CNC(=O)c1cccc(C#Cc2cncnc2Nc2ccc(OCc3cccc(F)c3)c(Cl)c2)c1`: the inhibition is 2.02% in [1]; 0.11% in test [2]; 0.04% in test [3]; -0.44% in test [4]; 3.3% in [5]; 0.38% in test [6]. Also, the inhibition in test [7] is 0.97%; in test [8] it was -0.25%; in test [9], 0.9%; in test [10] it was -1.85%.
On to `CC(=O)NCc1cccc(C#Cc2cncnc2Nc2ccc(OCc3cccc(F)c3)c(Cl)c2)c1`, for which the inhibition in [1] amounted to 2.16%; in [2], 1.12%; in [3], 1.92%; in [4], 1.14%; in test [5], 1.95%; in test [6], 1.31%. Also, the inhibition in [7] worked out at 2.28%; in test [8] it was 1.14%; in [9] it was 2.2%; in test [10], 0.02%.
On to `FC(F)(F)c1cccc(-c2nn3ncccc3c2-c2ccnc(Nc3ccc4c(c3)OCCO4)n2)c1`, for which the inhibition in [1] turned out to be 49%; in test [2] it was 6.61%; in test [3] it was 47.2%; in [4] it was 0.41%; in test [5], 2.81%; in test [6], 0.46%. The inhibition in test [7] is 3.03%; in test [8] it was 0.27%; in test [9], -1.55%; in [10], 0%.
With `CN1CCC(n2cnc(-c3ccc(F)cc3)c2-c2ccnc(Nc3ccccc3)n2)CC1`, the inhibition in test [1] was determined as 46.5%; in test [2] it was 6.42%; in test [3], 43.5%; in [4] it was 1.69%; in [5] it was 3.29%; in test [6], 0.99%. The inhibition is 5.8% in [7], 1.37% in [8], 1.71% in test [9] and -0.46% in test [10].
Turning to `COc1ccc(CNC(=O)c2ccc(-c3cc(-c4nnc(C)o4)ccc3C)cc2)cc1`, the inhibition in test [1] stood at 1.08%; in test [2], 0.4%; in test [3], 0.26%; in [4], 3.61%; in [5], 3.68%; in [6] it was 2.93%. The inhibition in [7] came out at 4.96%; in test [8] it was 3.88%; in test [9], 6.21%; in test [10], 2.49%.
As for `CCCN(CCS(C)(=O)=O)Cc1ccc(-c2ccc3ncnc(Nc4ccc(OCc5cccc(F)c5)c(Cl)c4)c3c2)o1`, the inhibition in test [1] amounted to 1.95%; in test [2] it was 1.29%; in [3], 2.73%; in [4], 1.66%; in test [5], 1.47%; in test [6], 0.95%. Further, the inhibition was 1.07% in test [7], 1.89% in [8], 1.27% in test [9] and 0.42% in test [10].
